# According to PubChem BioAssay AID488834 (National Center for Advancing Translational Sciences (NCATS), 2010):
# Unmarked numbers belong to inactive results. Calls follow the shape of the dose curve; as a rule, active = well fitted curve in the direction sought with a large enough effect; inactive = no such curve, though single readings can be large or run the other way.
# Molecular target: Lysosomal alpha-glucosidase (Homo sapiens) (UniProt P10253)
# Assay: qHTS Assay for Inhibitors and Activators of N370S glucocerebrosidase as a Potential Chaperone Treatment of Gaucher Disease: Alpha-Glucosidase Counterscreen for Probe SAR
# Details: purified human alpha-glucosidase, 4-MU fluorogenic substrate
# Source text: NIH Chemical Genomics Center [NCGC] NIH Molecular Libraries Probe Production Centers Network [MLPCN] MLPCN Grant: MH086442-01 Assay Submitter (PI): Wei Zheng Glucocerebrosidase (GC) catalyzes the hydrolysis of beta-glucocerebroside to glucose and ceramide in lysosomes. Mutations in the glucocerebrosidase gene result in Gaucher disease, an autosomal recessive lysosomal storage disorder. Many of the mutations encountered in patients with Gaucher disease are missense alterations that may cause misfolding, decreased stability and/or mistrafficking of this lysosomal protein. […] These inhibitors include iminosugar analogs and three non-iminosugar inhibitors identified from a previous HTS of 62,000 compounds with the wild type recombinant enzyme. However, the enhancement of enzyme activity by the chaperone action of an enzyme inhibitor must be balanced against the direct inhibition of the enzyme. An enzyme activator could also function as a chaperone by binding to the enzyme and helping to correct its misfolding and mistrafficking. While activators for GC have not yet been identified, they may have better therapeutic potential than inhibitors. Therefore the discovery and development of chemical activators may provide a new strategy for the chaperone therapy. To characterize compound selectivity, selected hits from the primary screen were screened against purified alpha-glucosidase, a related sugar hydrolase. Alpha-glucosidase is responsible for hydrolysis of terminal, non-reducing 1,4-linked alpha-D-glucose residues with release of alpha-D-glucose.
# NCGC Assay Protocol Summary: This is a fluorogenic enzyme assay with 4-methylumbelliferyl-alpha-D-[…] as the substrate and human alpha-glucosidase as the enzyme preparation. Upon the hydrolysis of this fluorogenic substrate, the resulting product, 1. 4-methyllumbelliferone, can be excited at 365 nm and emits at 440 nm which can be detected by a standard fluorescence plate reader. Data were normalized to the controls for basal activity (without enzyme) and 100% activity (with enzyme). The AC50 values were determined from concentration-response data modeled with the standard Hill equation. Assay buffer: 50 mM citric acid (titrated with potassium phosphate to pH 5.0), 0.005% Tween-20, pH 5.0. (pH 5.0 is an optimal condition for this enzyme assay) 1536-well assay protocol for the human alpha-glucosidase: (1) Add 2 ul/well of enzyme (4 nM final) (2) Add 23 nL compounds in DMSO solution. The final titration was 0.7 nM to 77 uM. (3) Add 1 ul of substrate (400 uM final) (4) Incubate at room temperature for 20 min. (5) Add 2 ul stop solution (1M NaOH and 1M Glycine mixture, pH 10) (6) Detect the assay plate in a ViewLux plate reader (PerkinElmer) with Ex=365 nm and Em=440nm. Keywords: Alpha-glucosidase, Pompe Disease, pharmacological chaperone, chaperone therapy, high throughput screening, alpha-glucosidase inhibitor, MLSMR, MLSCN, NIH Roadmap, qHTS and NCGC
row,SMILES,max response
1,O=C(NC1CCCCC1)c1cnn2c1NC(=C1CC1)C=C2C(F)F,-3.85%
2,O=C(Nc1ccccc1Sc1ccccc1)c1cnn2c1NC(=C1CC1)C=C2C(F)(F)F,-11.4%
3,O=C(Nc1ccccc1Sc1ccccc1)c1cnn2c1NC(=C1CC1)C=C2C(F)F,-18.1%
4,C#Cc1ccc(NC(=O)c2cnn3c(C)cc(C)nc23)cc1,-2.48%
5,O=C(Nc1ccc2c(c1)CCC2)c1cnn2c1NC(=C1CC1)C=C2C(F)F,-4.43%
6,C=C1C=C(C(F)F)n2ncc(C(=O)Nc3ccc(C(C)CC)cc3)c2N1 (stereo unspecified),-2.76%
